These results are taken from PubChem BioAssay (Tox21).

In experiment [1] the target is Progesterone receptor (Homo sapiens) (UniProt P06401). In words: qHTS assay to identify small molecule agonists of the progesterone receptor (PR) signaling pathway (AID 1346784; calls by dose curve; also: nearly all actives have a fitted effect of over 30% in size). In a few lines: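 Reporter assay, GripTite PR-UAS-bla HEK 293T cells: 16 hr exposure to DMSO-dissolved compounds at 37C, 5% CO2, in steroid-depleted (2% charcoal-stripped FBS) medium; beta-lactamase measured by FRET fluorescence.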
Sequence of Progesterone receptor (Homo sapiens) (P06401 whole entry, looked up): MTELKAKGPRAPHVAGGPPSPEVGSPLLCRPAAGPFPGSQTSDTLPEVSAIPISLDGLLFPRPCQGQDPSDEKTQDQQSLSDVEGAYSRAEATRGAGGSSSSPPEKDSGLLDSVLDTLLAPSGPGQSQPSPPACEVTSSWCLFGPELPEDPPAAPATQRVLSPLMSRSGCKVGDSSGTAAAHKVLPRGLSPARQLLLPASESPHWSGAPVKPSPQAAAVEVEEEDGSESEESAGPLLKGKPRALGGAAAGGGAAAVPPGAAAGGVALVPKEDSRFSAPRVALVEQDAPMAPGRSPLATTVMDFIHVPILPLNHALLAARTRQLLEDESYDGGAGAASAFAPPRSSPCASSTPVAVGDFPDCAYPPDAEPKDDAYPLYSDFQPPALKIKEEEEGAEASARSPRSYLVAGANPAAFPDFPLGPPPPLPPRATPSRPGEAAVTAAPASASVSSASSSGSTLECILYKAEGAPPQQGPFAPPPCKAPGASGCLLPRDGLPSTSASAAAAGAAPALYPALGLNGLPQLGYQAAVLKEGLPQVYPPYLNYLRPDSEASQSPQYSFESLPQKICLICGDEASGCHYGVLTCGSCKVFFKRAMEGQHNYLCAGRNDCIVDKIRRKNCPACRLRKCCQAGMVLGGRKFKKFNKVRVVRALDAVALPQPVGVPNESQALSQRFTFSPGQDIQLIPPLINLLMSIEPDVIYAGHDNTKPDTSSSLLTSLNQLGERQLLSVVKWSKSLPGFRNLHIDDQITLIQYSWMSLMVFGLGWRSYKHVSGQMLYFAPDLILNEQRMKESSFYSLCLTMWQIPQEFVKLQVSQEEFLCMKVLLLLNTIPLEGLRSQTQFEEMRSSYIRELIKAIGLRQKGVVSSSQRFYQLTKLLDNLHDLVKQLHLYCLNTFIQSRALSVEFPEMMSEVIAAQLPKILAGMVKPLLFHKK
In general terms: qHTS replaces the single test concentration by a dilution series.

For experiment [2] the target is unchanged. Nature of the experiment: qHTS assay to identify small molecule antagonists of the progesterone receptor (PR) signaling pathway (AID 1346795; active = well fitted inhibition curve with a large enough effect in the signal ratio in the repeat runs, not every such curve was filed as active; the % refers to the signal ratio). In a few lines: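 Stimulus R5020 at 1 nM final; cells HEK293T PR-UAS-bla; medium with 2% charcoal-stripped FBS; compound exposure 16 hr at 37C, 5% CO2; detection by FRET beta-lactamase substrate, 2 hr, room temperature.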

The nature of experiment [3]: qHTS assay to identify small molecule antagonists of the progesterone receptor (PR) signaling pathway - cell viability counter screen (AID 1346798). Also: series mostly up to about 92 µM; nearly all actives have a fitted effect of over 50% in size. In a few lines: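 In the same plates used for the beta-lactamase readout, cell viability of compound- and R5020-treated PR-UAS-bla HEK293T cells (16 hr, 37C) was assessed by CellTiter-Glo luminescence.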
Experiment [4] can be described thus: qHTS assay to identify small molecule agonists of the progesterone receptor (PR) signaling pathway - cell viability counter screen (AID 1346799; calls by dose curve; also: nearly all actives have a fitted effect of over 45% in size). In a few lines:
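Multiplexed viability read: CellTiter-Glo luminescence, 30 min RT, following LiveBLAzer FRET measurement on PR-UAS-bla HEK293T cells exposed to compounds 16 hr.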

Experiment [5] is described as follows: qHTS assay to identify small molecule antagonists of the TGF-beta/Smad signaling pathway - cell viability counter screen (AID 1346824). Also: nearly all actives have a fitted effect of over 50% in size. In a few lines:
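SBE-bla HEK 293T cells were plated overnight at 37 C, then given compounds in DMSO plus TGF-beta1 (added as 0.25 ng/mL solution) for 5 hr. After the bla read, CellTiter-Glo was added to the same wells and luminescence read after 30 min at room temperature.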

Experiment [6] in a line: qHTS assay to identify small molecule agonists of the TGF-beta/Smad signaling pathway - cell viability counter screen (AID 1346829). Also: top concentration of the series differs between compounds; nearly all actives have a fitted effect of over 45% in size. The gist of the method: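 In parallel with the Smad reporter read, viability of HEK 293T cells stably carrying SBE-bla is quantified by ATP luminescence following 5 hr compound treatment.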
The nature of experiment [7]: qHTS assay to identify small molecule agonists of the TGF-beta/Smad signaling pathway (AID 1346859; active = well fitted activation curve with a large enough effect in the signal ratio in the repeat runs, not every such curve was filed as active; the % refers to the signal ratio; also: series mostly up to about 77 µM). The gist of the method: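 Screening used HEK 293T SBE-bla cells at 4,000/well. Test agents: 5 hr, 37 C. Detection: FRET substrate, 2 hr RT, then excitation 405 nm with emissions at 460 and 530 nm.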
Experiment [8] deals with Thyrotropin-releasing hormone receptor (Homo sapiens) (UniProt P34981). Nature of the experiment: qHTS assay to identify small molecule agonists of the thyrotropin-releasing hormone receptor (TRHR) signaling pathway (AID 1346891; calls by dose curve; also: series mostly up to about 58 µM). In a few lines:
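Readout was intracellular calcium fluorescence in TRHR-Hek293 cells. Cells were incubated 18 h, dye-loaded 2 h at 37 °C, and treated with compound in agonist mode.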

The nature of experiment [9]: Human pregnane X receptor (PXR) small molecule agonists, qHTS cell viability counter screen (AID 1346977). Also: nearly all actives have a fitted effect of over 50% in size. The gist of the method: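 In each well, the PXR reporter HepG2 line was checked for viability: CellTiter-Fluor reagent added 23hr post-dosing, fluorescence read after 1hr incubation at 37C.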
Experiment [10] in a line: Caspase-3/7 induction in CHO-K1 cells by small molecules, qHTS cell viability counter screen (AID 1346979). Also: nearly all actives have a fitted effect of over 35% in size. The gist of the method: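 Following a 5hr settling period, CHO-K1 cells at 1,500 per well received DMSO-dissolved compounds. Cell viability was quantified 16hr later by CellTiter-Fluor fluorescence, measured after 1hr with reagent at 37C.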
Experiment [11] in a line: Caspase-3/7 induction in CHO-K1 cells by small molecules, qHTS assay (AID 1346980). Also: nearly all actives have a fitted effect of over 15% in size. The gist of the method:
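Wild-type cells were seeded at 1,500 per well and settled 5 hr at 37 C, 5% CO2, then exposed to DMSO-dissolved compounds for 17 hr. Caspase-Glo 3/7 reagent was added, and luminescence was read after 30min at room temperature.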

The nature of experiment [12]: Caspase-3/7 induction in HepG2 cells by small molecules, qHTS cell viability counter screen (AID 1346981). Also: series mostly up to about 92 µM; nearly all actives have a fitted effect of over 30% in size. In a few lines:
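Treatment of HepG2 cells with DMSO-delivered compounds ran 16 hr at 37 C following a 5-hr pre-incubation of 2,000 cells/well. CellTiter-Fluor fluorescence, read after 1 hr, served as the viability measure in a qHTS format.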

For experiment [13], the target named is Nuclear receptor subfamily 1 group I member 2 (Homo sapiens) (UniProt O75469). Nature of the experiment: Human pregnane X receptor (PXR) small molecule agonists, qHTS assay (AID 1346982). Also: nearly all actives have a fitted effect of over 35% in size. In a few lines: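 Stable HepG2 line reporting PXR-mediated CYP3A4 expression via luciferase. Treatment: 24 hr with compounds in DMSO at 37 C. Detection: ONE-Glo luminescence.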
Sequence of Nuclear receptor subfamily 1 group I member 2 (Homo sapiens) (O75469 whole entry, looked up): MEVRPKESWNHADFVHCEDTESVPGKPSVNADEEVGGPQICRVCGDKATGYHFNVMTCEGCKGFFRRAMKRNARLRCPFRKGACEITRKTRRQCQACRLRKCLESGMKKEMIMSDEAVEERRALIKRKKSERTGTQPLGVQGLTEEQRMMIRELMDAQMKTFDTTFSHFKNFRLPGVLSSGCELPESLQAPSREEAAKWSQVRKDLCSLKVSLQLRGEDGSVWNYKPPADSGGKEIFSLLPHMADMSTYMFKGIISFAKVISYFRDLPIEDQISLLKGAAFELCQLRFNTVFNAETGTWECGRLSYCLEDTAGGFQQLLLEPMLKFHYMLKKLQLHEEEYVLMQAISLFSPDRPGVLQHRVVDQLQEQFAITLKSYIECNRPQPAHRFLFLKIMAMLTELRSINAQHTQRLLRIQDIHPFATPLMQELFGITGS

Experiment [14] concerns the target Cytochrome P450 2D6 (Homo sapiens) (UniProt P10635). Nature of the experiment: Cytochrome P450 Family 2 Subfamily D Member 6 (CYP2D6) small molecule antagonists: luciferase reporter qHTS assay (AID 1671196). Also: nearly all actives have a fitted effect of over 50% in size. Also: potency is read from the fitted curve at half-maximal effect. In a few lines:
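Chemicals tested for interference with CYP2D6 activity; proluciferin substrate, NADPH regeneration, 1 h at room temperature, luminescent detection.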
In general terms: Reporter assays use an easily measured gene product as a stand-in for the process of interest.

The target in experiment [15] is Cytochrome P450 2C19 (Homo sapiens) (UniProt P33261). Nature of the experiment: Cytochrome P450 Family 2 Subfamily C Member 19 (CYP2C19) small molecule antagonists: luciferase reporter qHTS assay (AID 1671197). Also: nearly all actives have a fitted effect of over 65% in size. Also: potency is read from the fitted curve at half-maximal effect. The gist of the method: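 Compounds were tested on CYP2C19 activity via proluciferin conversion to luciferin. The 37C, 1 h reaction followed NADPH addition; detection reagent stopped it.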
Sequence of Cytochrome P450 2C19 (Homo sapiens) (P33261 whole entry, looked up): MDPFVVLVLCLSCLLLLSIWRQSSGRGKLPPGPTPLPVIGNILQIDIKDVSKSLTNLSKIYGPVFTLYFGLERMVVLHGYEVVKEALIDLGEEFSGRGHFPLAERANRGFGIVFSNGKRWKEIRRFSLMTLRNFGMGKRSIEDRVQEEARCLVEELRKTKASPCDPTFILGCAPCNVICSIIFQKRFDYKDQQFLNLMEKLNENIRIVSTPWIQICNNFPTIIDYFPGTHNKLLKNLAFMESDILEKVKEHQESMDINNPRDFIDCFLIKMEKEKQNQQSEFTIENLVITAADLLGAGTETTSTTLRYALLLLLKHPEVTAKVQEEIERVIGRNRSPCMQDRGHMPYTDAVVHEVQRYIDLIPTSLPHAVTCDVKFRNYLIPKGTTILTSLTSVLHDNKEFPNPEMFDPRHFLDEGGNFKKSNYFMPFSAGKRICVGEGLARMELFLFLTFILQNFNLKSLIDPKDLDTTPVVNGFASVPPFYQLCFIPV

The nature of experiment [16]: Caspase-3/7 induction in HepG2 cells by small molecules, qHTS assay (AID 1346978). Also: nearly all actives have a fitted effect of over 15% in size. In a few lines:
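Wild-type HepG2 cells (2,000/well) were settled 5 h at 37 C, 5% CO2, then exposed to compounds in DMSO for 17 h. Caspase-3/7 activity was read by luminescence 30 min after adding Caspase-Glo 3/7 reagent at room temperature.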

The target of experiment [17] is Thyrotropin-releasing hormone receptor (Homo sapiens) (UniProt P34981). In words: qHTS assay to identify small molecule antagonists of the thyrotropin-releasing hormone receptor (TRHR) signaling pathway (AID 1346877; active = well fitted inhibition curve with a large enough effect in the repeat runs, not every such curve was filed as active; also: series mostly up to about 51 µM). In a few lines: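 Overnight-plated (18 h, 37 °C) HEK293 cells expressing TRHR were dye-loaded 2 h, treated with compound, then stimulated with TRH at 1 nM final. Fluorescence intensity was captured every second for 3 min.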
Sequence of Thyrotropin-releasing hormone receptor (Homo sapiens) (P34981 whole entry, looked up): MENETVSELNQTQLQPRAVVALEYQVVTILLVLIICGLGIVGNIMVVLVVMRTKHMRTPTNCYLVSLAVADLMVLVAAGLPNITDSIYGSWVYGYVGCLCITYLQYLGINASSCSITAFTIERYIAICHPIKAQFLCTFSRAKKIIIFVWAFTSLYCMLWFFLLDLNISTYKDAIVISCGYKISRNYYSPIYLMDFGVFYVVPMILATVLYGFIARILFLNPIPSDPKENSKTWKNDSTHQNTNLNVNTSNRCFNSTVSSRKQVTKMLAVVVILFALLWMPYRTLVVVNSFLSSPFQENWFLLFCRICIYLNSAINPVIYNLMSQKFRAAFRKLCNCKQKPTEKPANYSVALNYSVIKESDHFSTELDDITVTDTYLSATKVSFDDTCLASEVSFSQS

Experiment [18] addresses Nuclear receptor subfamily 1 group I member 2 (Rattus norvegicus) (UniProt Q9R1A7). Nature of the experiment: Rat pregnane X receptor (rPXR) activation by small molecules, qHTS assay (AID 1346983). Also: nearly all actives have a fitted effect of over 20% in size. As to conditions: rPXR luciferase reporter cells, One-Glo luminescence, 24 h; stronger effect = higher value. The gist of the method: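 Cell-based rPXR luciferase reporter assay, 2,000 cells per well, rested 5hr at 37 C before compound addition in DMSO, then 24 hr at 37 C. One-Glo reagent was added and luminescence read after 30 min at room temperature.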

Experiment [19] has as its target Nuclear receptor subfamily 1 group I member 2 (Homo sapiens) (UniProt O75469). Nature of the experiment: CYP3A4 induction through human pregnane X receptor (PXR) by small molecules, qHTS assay (AID 1346984). Also: nearly all actives have a fitted effect of over 40% in size. In a few lines:
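After 24 h at 37C with compound, DPX-2 cells (HepG2, co-transfected PXR response element and CYP3A4 promoter-luciferase) got 3uM final P450-Glo Luciferin-IPA for 3 h; One-Glo luminescence followed.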

The target is the same in experiment [20]. In words: Human pregnane X receptor (PXR) activation by small molecules, qHTS assay (AID 1346985). Also: nearly all actives have a fitted effect of over 40% in size. In a few lines:
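DPX-2 cells (HepG2 co-transfected with a PXR response element and a CYP3A4-promoter luciferase construct) were seeded at 2,000 per well, rested 5 hr at 37C, then exposed to DMSO-dissolved compounds for 24 hr. Activation was read as luciferase luminescence.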

Unmarked numbers belong to inactive results. Results filed as inconclusive are left out. Calls of active or inactive are those of the source. Unless noted, calls follow the shape of the dose curve; as a rule, active = well fitted curve in the direction sought with a large enough effect in the repeat runs; inconclusive = weak or mixed curves; inactive = no such curve, though single readings can be large; an effect the other way counts as inactive or inconclusive.
% is scaled to controls: 0 for no effect and ±100 for the full control effect.

Sequence of Cytochrome P450 2D6 (Homo sapiens) (P10635 whole entry, looked up): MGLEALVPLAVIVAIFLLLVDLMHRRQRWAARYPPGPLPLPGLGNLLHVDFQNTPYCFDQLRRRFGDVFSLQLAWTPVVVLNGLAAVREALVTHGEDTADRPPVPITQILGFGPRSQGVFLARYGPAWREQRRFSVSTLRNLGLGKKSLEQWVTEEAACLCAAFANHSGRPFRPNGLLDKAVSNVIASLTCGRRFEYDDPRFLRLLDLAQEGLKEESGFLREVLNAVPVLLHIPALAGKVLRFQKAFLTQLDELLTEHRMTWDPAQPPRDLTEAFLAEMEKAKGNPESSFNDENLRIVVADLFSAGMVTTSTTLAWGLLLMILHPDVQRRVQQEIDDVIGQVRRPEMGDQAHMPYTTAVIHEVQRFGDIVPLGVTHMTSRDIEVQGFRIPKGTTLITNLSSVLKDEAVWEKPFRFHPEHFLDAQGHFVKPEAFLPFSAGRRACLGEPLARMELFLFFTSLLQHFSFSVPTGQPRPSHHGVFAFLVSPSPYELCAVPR
Sequence of Nuclear receptor subfamily 1 group I member 2 (Rattus norvegicus) (Q9R1A7 whole entry, looked up): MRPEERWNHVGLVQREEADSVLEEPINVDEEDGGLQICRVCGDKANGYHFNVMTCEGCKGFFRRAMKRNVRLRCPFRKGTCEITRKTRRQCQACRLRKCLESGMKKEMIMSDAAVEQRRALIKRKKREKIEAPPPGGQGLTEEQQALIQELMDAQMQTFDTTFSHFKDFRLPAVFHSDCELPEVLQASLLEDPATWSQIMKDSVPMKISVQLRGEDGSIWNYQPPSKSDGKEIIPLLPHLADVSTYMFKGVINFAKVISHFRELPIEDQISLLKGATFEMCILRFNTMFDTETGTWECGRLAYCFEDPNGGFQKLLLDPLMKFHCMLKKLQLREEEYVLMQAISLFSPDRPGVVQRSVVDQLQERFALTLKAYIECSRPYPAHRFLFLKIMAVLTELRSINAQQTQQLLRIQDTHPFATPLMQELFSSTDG

In the case of `Cc1ccccc1N=O`, the Potency result in experiment [1], in experiment [2], in experiment [3], in experiment [4], in experiment [9] and in experiment [10] was “inactive” each time. Moreover, the Potency entry in experiment [12], in experiment [13], in experiment [14] and in experiment [15] was “inactive” throughout. Besides, the compound was called inactive in [5], in [6], in experiment [7], in experiment [8] and in experiment [11].
Take `C=CC(OCC)OCC`: the Potency result in experiment [1], in [2], in experiment [3], in experiment [4], in [9] and in [16] was “inactive” throughout. The Potency result in experiment [10], in [12], in [13] and in experiment [15] was “inactive” in each case. The outcome in [5], in experiment [6], in experiment [7], in experiment [8] and in [11] was inactive.
Take `O=C(O)c1ccc(Cl)cc1Cl`: the Potency result in experiment [1], in [2], in experiment [3], in experiment [4], in experiment [9] and in experiment [12] was “inactive” each time. Also, the Potency result in [15] was “inactive”. The outcome in [5], in experiment [6], in experiment [7], in experiment [17], in experiment [8] and in experiment [11] was inactive.
With `COP(=O)(OC)OC(c1ccc(Cl)cc1)P(=O)(OC)OC` (stereo unspecified), the Potency entry in experiment [1], in [2], in experiment [3], in experiment [4], in [9] and in experiment [16] was “inactive” each time. In addition, the Potency entry in experiment [10], in experiment [12], in [13], in [19], in [20] and in experiment [14] was “inactive” in each case. Besides, in experiment [15], the Potency result was “inactive”. In addition, the call in experiment [5], in experiment [6], in [7], in experiment [8] and in [11] was inactive. In addition, the max activation in [18] was 4.37%.
For the compound `CC(C)(C)c1n[nH]c(=S)n(N)c1=O`, the Potency result in [1], in experiment [2], in [3], in [4], in experiment [9] and in experiment [16] was “inactive” each time. Besides, the Potency result in [10], in experiment [12], in experiment [13] and in [14] was “inactive” throughout. In addition, the compound was called inactive in experiment [5], in experiment [6], in experiment [7], in experiment [17] and in [11].
Turning to `CCCCOCCOC(=O)COc1nc(Cl)c(Cl)cc1Cl`, the Potency result in experiment [1], in experiment [2], in [3], in experiment [4], in experiment [9] and in experiment [10] was “inactive” each time. Also, the Potency entry in experiment [12] was “inactive”. For the same compound, the result in [5], in experiment [6], in experiment [7], in [17] and in experiment [11] was inactive. In experiment [15], the Potency was 31.7 µM (active).
Take `Cc1ccc2c(c1)OCC(=O)CO2`: the Potency result in experiment [1], in experiment [2], in [3], in experiment [4], in [9] and in experiment [16] was “inactive” each time. The call in [5], in [6], in experiment [7], in experiment [17] and in experiment [11] was inactive. Moreover, in experiment [14], the Potency is 35.6 µM (active).
Take `COc1ccc(OC)c(Cl)c1`: the Potency entry in experiment [1], in [2], in experiment [3], in [4], in experiment [9] and in experiment [10] was “inactive” each time. For the same compound, the Potency result in [12], in [13] and in experiment [15] was “inactive” throughout. Further, the result in experiment [5], in experiment [6], in [7], in experiment [17], in [8] and in experiment [11] was inactive.
For the compound `CCCCCCCCOS(=O)(=O)O`, the Potency result in experiment [1], in [2], in [3], in experiment [4], in experiment [9] and in [16] was “inactive” throughout. The Potency result in [12] and in experiment [14] was “inactive” each time. The compound was called inactive in experiment [5], in [6], in experiment [7], in experiment [17] and in [11]. Further, the Potency in experiment [15] was 71 µM (active).
